D1 PAM = enhances dopamine response at the human D1 receptor. HEK293 TREx D1 cells, calcium flux, dopamine EC20 potentiation. potentiation, % at 10 µM. 360,000 compounds, 0.036% hits; in the data active means potentiation above about 30%; further: 0% is about no effect
TRHR ag = agonists of human TRH receptor; activation, % at 2 µM; TRHR cells, calcium flux fluo-8, FDSS agonist mode; P34981; 360,000 compounds, 0.18% hits; further: 0% is about no effect
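TRHR-expressing cells, plated overnight in medium with 10% serum, were loaded with fluo-8 calcium dye at room temperature. After a 10 s baseline, library compound was pin-added and calcium release was recorded kinetically (ex 480/em 530) as agonist response.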
TRHR enhancer = TRH receptor (human) allosteric enhancement | TRHR cells, fluo-8 calcium fluorescence, EC20 TRH enhancement | enhancement, % at 2 µM | 360,000 compounds, 0.66% hits; in the data active means enhancement above about 30%; further: 0% is about no effect
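Enhancer read-out: after compound pinning and an initial kinetic agonist-mode read, an EC20 of TRH (10 nM final) was injected and fluo-8 calcium signal (Ex 480/Em 530) followed at 1 s/cycle for 100 cycles in TRHR-expressing cells.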
D1 agonist = human D1 receptor agonism. 360,000 compounds, 1% hits. HEK293 T-REx D1 cells, calcium flux, agonist mode. P21728. activation, % at 2 µM; further: 0% is about no effect
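Tetracycline-induced HEK293 TREx D1 cells, force-coupled to calcium signalling, were dye-loaded with a no-wash calcium kit. Compound was pin-added after a 10 s baseline. Fluorescence was read kinetically at 1 cycle/s for 180 s, with calcium rises flagged as agonism.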
D1 antagonist = human D1 dopamine receptor antagonism | activity change, negative = inhibition, % at 10 µM | P21728 | 360,000 compounds, 3.2% hits | HEK293 TREx D1 cells, calcium flux, dopamine EC80; hits give low values | AID 504652; in the data active means activity change below about -30%; further: on the % scale 0 is the no-effect control and ±100 the full control effect
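Antagonism measured as reduced calcium response to an EC80 dopamine addition following 180 s compound pre-read; cells were inducible HEK293 Trex D1 plated overnight at 30 C, read kinetically at 1 cycle/sec.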
USP1-UAF1 inh = blocks the human USP1/UAF1 deubiquitinase complex | O94782 | recombinant USP1/UAF1, Ub-Rhodamine cleavage fluorescence | Potency, µM (series often up to 57.1 µM), for the others: at the top dose activity change, negative = inhibition, hits mostly inhibitors | 390,000 compounds, 0.23% hits; active means well fitted inhibition curve with a large enough effect; further: potency means the concentration at half of the fitted maximal effect; on the % scale 0 is the no-effect control and ±100 the full control effect; nearly all actives have a fitted effect of over 60% in size
Target sequence (O94782 whole entry, looked up): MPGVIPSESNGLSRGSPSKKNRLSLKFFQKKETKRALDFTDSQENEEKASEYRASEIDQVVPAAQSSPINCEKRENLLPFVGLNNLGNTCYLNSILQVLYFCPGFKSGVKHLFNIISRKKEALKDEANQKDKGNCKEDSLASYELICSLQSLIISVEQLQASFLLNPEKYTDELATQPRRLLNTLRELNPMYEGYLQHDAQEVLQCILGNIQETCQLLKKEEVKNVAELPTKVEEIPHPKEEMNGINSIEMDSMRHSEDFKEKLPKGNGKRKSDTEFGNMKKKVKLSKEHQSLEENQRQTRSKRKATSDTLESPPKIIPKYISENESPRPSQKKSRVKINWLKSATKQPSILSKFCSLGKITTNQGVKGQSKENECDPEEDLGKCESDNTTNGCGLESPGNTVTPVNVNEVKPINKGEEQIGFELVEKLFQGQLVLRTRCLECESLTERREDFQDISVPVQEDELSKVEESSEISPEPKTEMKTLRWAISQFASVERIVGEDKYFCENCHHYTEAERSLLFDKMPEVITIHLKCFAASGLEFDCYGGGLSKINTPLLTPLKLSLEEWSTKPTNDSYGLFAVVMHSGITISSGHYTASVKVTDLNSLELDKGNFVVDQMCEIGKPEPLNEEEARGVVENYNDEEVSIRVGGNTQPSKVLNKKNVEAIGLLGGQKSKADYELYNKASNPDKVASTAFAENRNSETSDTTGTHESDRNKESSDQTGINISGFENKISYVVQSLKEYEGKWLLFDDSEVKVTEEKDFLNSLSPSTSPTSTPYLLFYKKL
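1 nM enzyme complex + cpd, 15 min RT; start with Ub-Rho 150nM final; kinetic fluorescence ex 480/em 540, 6 reads q60 s. Buffer 50mM HEPES pH 7.8, 0.5mM EDTA, 0.1 mg/ml BSA, 1mM TCEP, 0.01% Tween-20.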
The depositor's hits bear a star; ! = not active in a repeat. Most compounds without a hit are left out; they make up all but 4.4% or so of the library. Unless noted, no stated cut-off is given here; in the data, active means activation above about 30%; inactive means the rest.

How did Cc1ccc(C(=O)NNC(=O)c2ccc(NS(=O)(=O)c3cccs3)cc2)o1 do in these assays?
D1 PAM: -3; TRHR ag: 0; TRHR enhancer: 32*; D1 agonist: 3; D1 antagonist: 12; USP1-UAF1 inh: -27%

Results for CCOc1ccc(-c2nnc3ccc(SCC(=O)Nc4nc5ccc(C)cc5s4)nn23)cc1 ?
D1 PAM: -15; TRHR ag: -1; TRHR enhancer: -2; D1 agonist: 1; D1 antagonist: -43*; USP1-UAF1 inh: -14%

How did Cc1ccc(NC(=O)C(Cc2ccccc2)n2cccc2)c(C)c1 (configuration not stated) do in these assays?
D1 PAM: -4; TRHR ag: 0; TRHR enhancer: -5; D1 agonist: 4; D1 antagonist: 2; USP1-UAF1 inh: 0%

What do the screens show for `O=C(O)c1ccc(/C=C/c2ccc3cccc(O)c3n2)cc1`?
D1 PAM: -7; TRHR ag: 0; TRHR enhancer: -4; D1 agonist: 3; D1 antagonist: 1; USP1-UAF1 inh: -20%

What do the screens show for `Cc1ccc(-n2c3c(cc(C(=O)Nc4cccc(Cl)c4)c2=O)C(=O)CC(C)(C)C3)cc1`?
D1 PAM: 1; TRHR ag: 0; TRHR enhancer: 4; D1 agonist: 3; D1 antagonist: 21; USP1-UAF1 inh: -25%

Results for Cc1ccc(OC(C)C(=O)Nc2ccncc2)cc1C (configuration not stated) ?
D1 PAM: -8; TRHR ag: 0; TRHR enhancer: 23; D1 agonist: 18; D1 antagonist: -32*; USP1-UAF1 inh: 1%

Results for COC(=O)c1sc(N2C(=O)c3oc4ccccc4c(=O)c3C2c2ccc(O)cc2)nc1C (configuration not stated) ?
D1 PAM: -4; TRHR ag: -1; TRHR enhancer: 24; D1 agonist: 0; D1 antagonist: -2; USP1-UAF1 inh: -12%

How did COC(=O)c1ccc(C23CC4(C2)[C@H](CN(C)[C@@H]4c2ccccc2)C3c2ccc(C(F)(F)F)cc2)cc1 (some centres not stated) do in these assays?
D1 PAM: 1; TRHR ag: 0; TRHR enhancer: -5; D1 agonist: 1; D1 antagonist: -52*; USP1-UAF1 inh: inconclusive

What do the screens show for `COc1ccc(NC(=O)Cn2cc(S(=O)(=O)c3ccccc3)c(=O)c3cc(C)ccc32)cc1Cl`?
D1 PAM: -3; TRHR ag: 2; TRHR enhancer: 1; D1 agonist: 7; D1 antagonist: -7; USP1-UAF1 inh: -18%

What do the screens show for `Cc1cc2c(cc1S(=O)(=O)N(C)CC(=O)Nc1ccc(C#N)cc1)OCC(=O)N2`?
D1 PAM: -5; TRHR ag: 0; TRHR enhancer: -5; D1 agonist: 2; D1 antagonist: -55*; USP1-UAF1 inh: 13%

How did CCOc1ccccc1NC(=O)c1sc2nc3c(cc2c1N)CN(Cc1ccccc1)CC3 do in these assays?
D1 PAM: -4; TRHR ag: 8; TRHR enhancer: 5; D1 agonist: 55*; D1 antagonist: 16; USP1-UAF1 inh: -13%

What do the screens show for `CCC(CO)Nc1ncnc2c1cnn2-c1ccc(Cl)cc1` (configuration not stated)?
D1 PAM: -8; TRHR ag: 0; TRHR enhancer: -6; D1 agonist: 2; D1 antagonist: -1; USP1-UAF1 inh: -15%

What do the screens show for `Cc1cc2c(c(=O)n1CCc1ccccc1)C(C(C)C)C(C#N)=C(N)O2` (configuration not stated)?
D1 PAM: -12; TRHR ag: -2; TRHR enhancer: 3; D1 agonist: 3; D1 antagonist: -32*; USP1-UAF1 inh: -5%

Results for O=C(Nc1cccc(C(=O)N2CCCc3ccccc32)c1)c1ccccc1 ?
D1 PAM: -8; TRHR ag: -1; TRHR enhancer: -5; D1 agonist: 1; D1 antagonist: -37*; USP1-UAF1 inh: -20%
